Laboratory results: the supplement of paper PMC7380943

Columns and labels:
[1] = system: CLZ3 (HCA2 human fibroblast dual HR-NHEJ reporter); assay: NHEJ repair efficiency (GFP+ cells) relative to control (log10 fold); higher = more non-homologous end joining; conditions: 5 µM; doxycycline 0.5 ug/mL
[2] = system: CLZ3 (HCA2 human fibroblast dual HR-NHEJ reporter); assay: HR repair efficiency (tdTomato+ cells) relative to control (log10 fold); higher = more homologous recombination; conditions: 5 µM; doxycycline 0.5 ug/mL
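Throughout, for HR repair efficiency (tdTomato+ cells) relative to control: compound given one day before doxycycline, which switches on I-SceI endonuclease expression to create double-strand breaks within the integrated reporter.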
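Throughout, for NHEJ repair efficiency (GFP+ cells) relative to control: compound given one day ahead of doxycycline, which switches on I-SceI endonuclease to cut the chromosomally integrated reporter and create DSBs.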

Q: Which “NHEJ repair efficiency (log10)” value [1] does the source give for `NC(=O)c1cccnc1` [Nicotinamide] here?
A: 0.139

Q: And the “HR repair efficiency (log10)” value [2]?
A: 0.186

Q: Which “NHEJ repair efficiency (log10)” value [1] does the source give for `COc1c2ccoc2cc2oc(=O)ccc12` [Bergapten] here?
A: -0.153

Q: What about the “HR repair efficiency (log10)” value [2] of the same compound?
A: 0.125

Q: With `COc1cc(C=O)ccc1O` [Vanillin] as the compound, how does the “NHEJ repair efficiency (log10)” value [1] read?
A: -0.132

Q: What about the “HR repair efficiency (log10)” value [2] of the same compound?
A: -0.154

Q: With `CCCCCCCCCCCCCCCCCC(=O)OC` [Methyl Stearate] as the compound, how does the “NHEJ repair efficiency (log10)” value [1] read?
A: -0.0143

Q: And the “HR repair efficiency (log10)” value [2]?
A: -0.0898

Q: Which “NHEJ repair efficiency (log10)” value [1] does the source give for `CCC/C=C1\OC(=O)C2=C1CCC1C3C=C4C(=O)O/C(=C\CCC)C4(CC3)C21` (stereo unspecified) [Levistilide A] here?
A: -0.106

Q: What about the “HR repair efficiency (log10)” value [2] of the same compound?
A: 0.0314

Q: With `CC(=O)O[C@@H]1C[C@@]23C[C@@]24CC[C@H](O[C@@H]2OC[C@@H](O)[C@H](O)[C@H]2O)C(C)(C)[C@@H]4CC=C3[C@]2(C)C[C@@H]3OC4(C[C@@H](C)[C@@H]3[C@@]12C)OC(O)C1(C)OC41` (stereo partly specified) [Cimicifugoside] as the compound, how does the “NHEJ repair efficiency (log10)” value [1] read?
A: 0.0323

Q: What about the “HR repair efficiency (log10)” value [2] of the same compound?
A: 0.0562

Q: How did the “NHEJ repair efficiency (log10)” value [1] turn out when `C/C=C/C#CC#C[C@@H](O)[C@@H](/C=C/CCCO)O[C@@H]1O[C@H](CO)[C@@H](O)[C@H](O)[C@H]1O` [Lobetyolin] was run?
A: 0.048

Q: What about the “HR repair efficiency (log10)” value [2] of the same compound?
A: 0.131

Q: `C[C@@H]1O[C@@H](OC[C@H]2O[C@@H](Oc3cc(O)c4c(=O)cc(-c5ccc(O)cc5)oc4c3)[C@H](O[C@@H]3O[C@@H](C)[C@H](O)[C@@H](O)[C@H]3O)[C@@H](O)[C@@H]2O)[C@H](O)[C@H](O)[C@H]1O` [Ligustroflavone] was tested. Which “NHEJ repair efficiency (log10)” value [1] did it give?
A: 0.105

Q: What about the “HR repair efficiency (log10)” value [2] of the same compound?
A: 0.0603

Q: With `COc1ccc([C@H]2OC[C@H]3[C@@H]2CO[C@H]3c2ccc(O[C@@H]3O[C@H](CO)[C@@H](O)[C@H](O)[C@H]3O)c(OC)c2)cc1OC` [Phillyrin] as the compound, how does the “NHEJ repair efficiency (log10)” value [1] read?
A: -0.0633

Q: What about the “HR repair efficiency (log10)” value [2] of the same compound?
A: -0.0538

Q: `C=C[C@H]1[C@H](O[C@@H]2O[C@H](CO)[C@@H](O)[C@H](O)[C@H]2O)OC=C2C(=O)OCC[C@]21O` [Swertiamarin] was tested. Which “NHEJ repair efficiency (log10)” value [1] did it give?
A: -0.0365

Q: What about the “HR repair efficiency (log10)” value [2] of the same compound?
A: -0.0353

Q: Which results are given for `COc1cc2c(cc1OC)-c1cc3ccc4c(c3c[n+]1CC2)OCO4` [Epiberberine]?
A: NHEJ repair efficiency (log10) [1]: -0.03; HR repair efficiency (log10) [2]: 0.05

Q: How did the “NHEJ repair efficiency (log10)” value [1] turn out when `COc1cc(CNC(=O)CCCCCCC(C)C)ccc1O` [Dihydrocapsaicin] was run?
A: -0.263

Q: What about the “HR repair efficiency (log10)” value [2] of the same compound?
A: -0.256

Q: What does the source list for `O=C(O)/C=C/C(=O)O` [Fumaric Acid]?
A: NHEJ repair efficiency (log10) [1]: 0.0532; HR repair efficiency (log10) [2]: 0.136

Q: Which “NHEJ repair efficiency (log10)” value [1] does the source give for `C=C1C(=O)[C@@]23CC[C@@H]4C(C)(C)[C@H](O)CC[C@@]4(C)[C@@H]2[C@@H](O)C[C@@H]1C3` [Tenuifolin A] here?
A: -0.0342

Q: What about the “HR repair efficiency (log10)” value [2] of the same compound?
A: -0.13

Q: What does the source list for `COc1c2c(cc3oc(C)cc(=O)c13)O[C@H](C(C)(C)O)C2` [5-O-Methylvisamminol]?
A: NHEJ repair efficiency (log10) [1]: -0.159; HR repair efficiency (log10) [2]: -0.14

Q: With `CC(=O)OC(C)C(C)C(=O)OCC12C3CC(C)(C)[C@H](O[C@@H]1C[C@]1(C)C3=CCC3C4(C)CCC(O[C@@H]5O[C@H](C(=O)O)[C@@H](O[C@H]6O[C@H](CO)[C@@H](O)[C@H](O)[C@H]6O)[C@H](O)[C@H]5O[C@@H]5OC[C@@H](O)[C@H](O)[C@H]5O)[C@](C)(CO)C4CCC31C)C2O` (stereo partly specified) [Sodium Aescinate] as the compound, how does the “NHEJ repair efficiency (log10)” value [1] read?
A: 0.101

Q: What about the “HR repair efficiency (log10)” value [2] of the same compound?
A: 0.0537

Q: Which “NHEJ repair efficiency (log10)” value [1] does the source give for `CC(C)=CCC[C@](C)(O[C@@H]1O[C@H](CO)[C@@H](O)[C@H](O)[C@H]1O)[C@H]1CC[C@]2(C)[C@@H]1[C@H](O)C[C@@H]1[C@@]3(C)CC[C@H](O[C@@H]4O[C@H](CO)[C@@H](O)[C@H](O)[C@H]4O[C@@H]4O[C@H](CO)[C@@H](O)[C@H](O)[C@H]4O)C(C)(C)[C@@H]3CC[C@]12C` [Ginsenoside Rd] here?
A: 0.0871

Q: And the “HR repair efficiency (log10)” value [2]?
A: 0.0615

Q: What does the source list for `O=c1oc2c(O)c(O)cc3c(=O)oc4c(O)c(O)cc1c4c23` [Ellagic Acid]?
A: NHEJ repair efficiency (log10) [1]: -0.0512; HR repair efficiency (log10) [2]: -0.174

Q: What does the source list for `COc1ccc(-c2cc(=O)c3c(O)cc(O[C@@H]4O[C@H](CO[C@@H]5O[C@@H](C)[C@H](O)[C@@H](O)[C@H]5O)[C@@H](O)[C@H](O)[C@H]4O)cc3o2)cc1` [Linarin]?
A: NHEJ repair efficiency (log10) [1]: -0.0758; HR repair efficiency (log10) [2]: 0.00777

Q: Which “NHEJ repair efficiency (log10)” value [1] does the source give for `C/C=C(/C)C(=O)O[C@@H]1[C@H](OC(C)=O)c2c(ccc3ccc(=O)oc23)OC1(C)C` [Praeruptorin A] here?
A: -0.00436

Q: What about the “HR repair efficiency (log10)” value [2] of the same compound?
A: -0.0186

Q: With `C/C=C(\C)C(=O)OC1c2c(ccc3ccc(=O)oc23)OC(C)(C)C1OC(=O)/C(C)=C/C` (stereo unspecified) [Praeruptorin B] as the compound, how does the “NHEJ repair efficiency (log10)” value [1] read?
A: -0.0992

Q: What about the “HR repair efficiency (log10)” value [2] of the same compound?
A: 0.0577

Q: With `O=C1c2ccccc2C(=O)c2c(O)c(O)cc(O)c21` [Purpurin] as the compound, how does the “NHEJ repair efficiency (log10)” value [1] read?
A: -0.0313

Q: What about the “HR repair efficiency (log10)” value [2] of the same compound?
A: 0.0725

Q: What does the source list for `C[C@@]12C[C@@]3(O)O[C@@H](O1)[C@]1(COC(=O)c4ccc(O)cc4)[C@@H]3C[C@]12O[C@@H]1O[C@H](CO)[C@@H](O)[C@H](O)[C@H]1O` [Oxypaeoniflorin]?
A: NHEJ repair efficiency (log10) [1]: 0.00873; HR repair efficiency (log10) [2]: 0.0237
